# Data published in PubChem BioAssay (NCATS).
# “And” between values parts separate entries of the source, which are not always exact repeats. Equal values may be shown once. Inconclusive results are not listed. The source made the active and inactive calls. Unless noted, calls come from the whole dose curve; as a rule, active = well fitted curve in the direction sought with a large enough effect; inconclusive = small, poorly fitted or top-dose-only effect, or another doubt; inactive = no such curve, though single readings can be large; an effect the other way counts as inactive or inconclusive. Where a SMILES comes first, the peptide text is derived from it. [ ]: non-standard residue; d: D form. The star is where a group is joined. Benzoyl(4-tBu) = CC(C)(C)c1ccc(C(=O)*)cc1; Lys(Et2) = CCN(CC)CCCC[C@H](N)C(=O)O
# What was measured:
# [1] = qHTS to identify inhibitors of the type 1 interferon - major histocompatibility complex class I in skeletal muscle: primary screen against the NCATS Mechanism Interrogation Plate v5.0 (MIPE) Libary (AID 1347411); note: nearly all actives have a fitted effect of over 65% in size; note: potency is the fitted concentration of half-maximal effect;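 for activity change, negative = inhibition: plate controls were vehicle for no effect and reference inhibitor for full effect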
# In short: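 Cells were genome-edited human myoblasts carrying a HiBit tag on endogenous HLA-B. They were treated with IFN-beta (4.0 ng/ml) and titrated compounds (top 46 uM) for 24 hrs before lytic HiBiT detection.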
# [2] = Primary qHTS for inhibitors of nuclear receptor binding SET domain protein 2 (NSD2) in an isogenic RCH-ACV NSD2 p.E1099K mutant (9B) (AID 1645876); note: nearly all actives have a fitted effect of over 70% in size; note: potency is the fitted concentration of half-maximal effect; for activity change, negative = viability loss: % is set by controls: 0 for no effect and ±100 for the full control effect
# [3] = Primary qHTS for inhibitors of nuclear receptor binding SET domain protein 2 (NSD2) in an RCH-ACV wild type WT cells (2C) (AID 1645877); note: nearly all actives have a fitted effect of over 70% in size; note: potency is the fitted concentration of half-maximal effect; for activity change, negative = cell killing: % is set by controls: 0 for no effect and ±100 for the full control effect
# [4] = molecular target: Glutathione peroxidase 1 (Homo sapiens) (UniProt P07203); assay: Primary qHTS Assay for Inhibitors of Recombinant Selenoprotein Glutathione Peroxidase 1 (GPX1) (AID 1845191); note: nearly all actives have a fitted effect of over 65% in size
# In short: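 Recombinant GPX1 (10 nM final) was preincubated with compound for 30 min at room temperature, then reacted with 1 mM GSH, 0.5 mM CHP, 0.5 mM NADPH and 100 nM glutathione reductase; NADPH fluorescence (340/450 nm) was read at 0 and 15 min.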
# [5] = molecular target: Phospholipid hydroperoxide glutathione peroxidase GPX4 (Homo sapiens) (UniProt P36969); assay: Primary qHTS Assay for Inhibitors of Recombinant Selenoprotein Glutathione Peroxidase 4 (GPX4) (AID 1845192); details: outcome: dose series up to 50 µM unless noted; note: nearly all actives have a fitted effect of over 65% in size; note: potency is the fitted concentration of half-maximal effect; for activity change, negative = inhibition: series mostly up to about 50 µM; % is set by controls: 0 for no effect and ±100 for the full control effect
# In short: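 GR-coupled readout: 100 nM GR, 1 mM GSH, 0.5 mM NADPH; NADPH fluorescence (ex 340/em 450 nm) read at t=0 and after 15 min RT. GPX4 200 nM, preincubated 30 min with compound; substrate 0.5 mM CHP.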
# [6] = qHTS drug screen for cell cycle checkpoint inhibitors in PARPi-resistant BRCA-mutant ovarian cancer cell lines. (AID 1963452; calls by dose curve; note: potency is the fitted concentration of half-maximal effect); details: PEO1/OlaR viability, CellTiter-Glo luminescence, 96 h; for Z-AUC: stronger effect = lower value
# In short: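 PEO1, PEO4 and PEO1/OlaR ovarian cancer cells, 600 per well, exposed 96 h at 37C to a dilution series. Viability read by CellTiter-Glo luminescence, normalized to DMSO and empty wells; activity summarized as Z-AUC.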
# [7] = measured here: PEO1 parental Z-AUC
# Phospholipid hydroperoxide glutathione peroxidase GPX4 (Homo sapiens), sequence (P36969 whole entry, looked up): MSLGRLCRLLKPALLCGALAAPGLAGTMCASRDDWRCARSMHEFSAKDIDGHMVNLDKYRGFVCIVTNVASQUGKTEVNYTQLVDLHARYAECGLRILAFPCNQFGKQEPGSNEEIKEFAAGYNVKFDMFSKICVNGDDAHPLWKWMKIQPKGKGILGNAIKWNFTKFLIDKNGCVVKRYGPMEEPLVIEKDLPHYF
# Glutathione peroxidase 1 (Homo sapiens), sequence (P07203 whole entry, looked up): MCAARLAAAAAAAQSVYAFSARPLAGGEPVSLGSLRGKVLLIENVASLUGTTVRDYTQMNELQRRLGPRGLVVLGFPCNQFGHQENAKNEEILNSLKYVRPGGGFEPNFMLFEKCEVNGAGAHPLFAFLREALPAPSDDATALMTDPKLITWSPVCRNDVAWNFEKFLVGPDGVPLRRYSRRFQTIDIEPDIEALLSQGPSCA
Compound,Potency [1],Potency [2],Potency [3],Potency [4],Potency [5],Z-AUC [6],"Z-AUC [6, 7]",Z-AUC ([6]; measured here: PEO4 Z-AUC),"activity change, negative = inhibition [1]",Potency [6],outcome [4],outcome [5],"activity change, negative = viability loss [2]","activity change, negative = cell killing [3]","activity change, negative = inhibition [5]"
CC1Cc2ccccc2N1C(=O)Cc1nc(N2CCOCC2)cc(=O)[nH]1 (stereo unspecified),inactive,5250 nM (active),4680 nM (active),inactive,inactive,-1.34 (inactive),-0.404,-0.574,,,,,,,
C=C1C[C@@H]2CC[C@@]34C[C@H]5O[C@H]6[C@@H](O3)[C@H]3O[C@H](CC[C@@H]3O[C@H]6[C@H]5O4)CC(=O)C[C@@H]3[C@@H](OC)[C@@H](C[C@H](O)CN)O[C@H]3C[C@H]3O[C@@H](CC[C@@H]1O2)C[C@@H](C)C3=C,,1.4 nM (active),1.1 nM (active),inactive,inactive,,-3.01,-2.65,-7.19% [at 8.44 µM] (inactive),8.9 nM (active),,,,,
COc1cc([C@@H]2c3cc4c(cc3[C@@H](O[C@@H]3O[C@@H]5CO[C@@H](c6cccs6)O[C@H]5[C@H](O)[C@H]3O)[C@H]3COC(=O)[C@H]23)OCO4)cc(OC)c1O,inactive,33.2 nM (active),23.5 nM (active),inactive,inactive,,-1.88,-2.18,,87.1 nM (active),,,,,
COc1cc2c(Oc3ccc4[nH]c(C)cc4c3F)ccnc2cc1OCC1(N)CC1,inactive,5900 nM (active),3720 nM (active),inactive,inactive,0.184 (inactive),0.236,0.196,,,,,,,
C[C@H]1O[C@H](O[C@H]2[C@H](O)[C@@H](O)[C@@H](O[C@H]3[C@H](O)[C@@H](O)C(O)O[C@@H]3CO)O[C@@H]2CO)[C@H](O)[C@@H](O)[C@@H]1N[C@H]1C=C(CO)[C@@H](O)[C@H](O)[C@H]1O (stereo partly specified),inactive,inactive,inactive,inactive,inactive,0.621 (inactive),1.06,0.614,,,,,,,
CN(C)CCNC(=O)NC[C@H]1CC[C@@H]2[C@H](O1)c1cc(C(F)(F)F)ccc1N[C@H]2c1ccccc1,inactive,263 nM (active),417 nM (active),inactive,inactive,-0.264 (inactive),-0.891,-1.1,,,,,,,
N[C@@H](CCC(=O)O)C(=O)N[C@@H](Cc1c[nH]c2ccccc12)C(=O)O (H-Glu-Trp-OH),inactive,inactive,inactive,inactive,inactive,1.08 (inactive),0.582,0.474,,,,,,,
CN1C(=O)N[C@H](Cc2c[nH]c3c(Cl)cccc23)C1=O,inactive,inactive,inactive,inactive,inactive,0.358 (inactive),0.688,0.653,,,,,,,
NS(=O)(=O)c1ccc(S(=O)(=O)Nc2cccc3c(Cl)c[nH]c23)cc1,inactive,742 nM (active),590 nM (active),inactive,inactive,-0.956 (inactive),-0.0531,-0.727,,,,,,,
C/C(=N\NC(=S)N1CCC1)c1ccccn1,inactive,10.5 nM (active),9.3 nM (active),inactive,inactive,-0.969 (inactive),-1.12,-1.07,,,,,,,
OC[C@H]1O[C@@H](S[C@@H]2O[C@H](CO)[C@H](O)[C@H](n3cc(-c4cccc(F)c4)nn3)[C@H]2O)[C@H](O)[C@@H](n2cc(-c3cccc(F)c3)nn2)[C@H]1O,inactive,inactive,inactive,inactive,inactive,-0.122 (inactive),0.00215,0.252,,,,,,,
CC(C)(C)c1[nH]cnc1/C=c1\[nH]c(=O)/c(=C/c2ccccc2)[nH]c1=O,inactive,118 nM (active),118 nM (active),inactive,inactive,,-2.5,-2.52,,174 nM (active),,,,,
O=C(NO)c1cnc(NC2(c3cccc(F)c3)CCCCC2)nc1,inactive,14800 nM (active),14800 nM (active),inactive,inactive,-1.41 (inactive),-0.775,-0.635,,,,,,,
CCN(C(=O)c1ccccc1OC)c1cc2c(cc1N1CCNC[C@H]1C)n(C)c(=O)n2C,inactive,inactive,inactive,inactive,inactive,-0.888 (inactive),-0.889,-0.903,,,,,,,
CC1(C)C(N(O)C(=O)Nc2ccc(Cl)cc2)N(c2ccc(Cl)cc2)C(=O)N1CC(=O)N/N=C/C=C/c1ccc([N+](=O)[O-])o1 (stereo unspecified),14700 nM (active),7420 nM (active),8330 nM (active),inactive,14300 nM (active),1.66 (inactive),1.13,1.09,,,,,,,
NCC(=O)Nc1cncc(-c2nn3c(=O)cc(N4CCNCC4)nc3s2)c1,inactive,inactive,inactive,inactive,inactive,0.673 (inactive),0.487,1.13,,,,,,,
CNCCn1c(=O)c2cc(OC)c(OC)cc2c2cnc3cc4c(cc3c21)OCO4,,9.6 nM (active),6 nM (active),,,,-3.24,-2.15,-8.45% [at 8.44 µM] (inactive),7.1 nM (active),inactive [at 9.52 µM],inactive [at 9.73 µM],,,
Cc1cnc(NC(=O)c2cc(Oc3cnc(C(=O)N(C)C)nc3)c3cc(C)oc3c2)cn1,inactive,inactive,inactive,inactive,inactive,-1.14 (inactive),-0.452,0.0814,,,,,,,
COc1cccc(-c2c(C)n(Cc3c(F)cccc3C(F)(F)F)c(=O)n(C[C@H](NCCCC(=O)O)c3ccccc3)c2=O)c1F,inactive,inactive,inactive,inactive,inactive,1.28 (inactive) and 1.27 (inactive),0.714 and 0.439,0.863 and 0.647,,,,,,,

Compound,Potency [1],Potency [2],Potency [3],Potency [4],Potency [5],Z-AUC [6],"Z-AUC [6, 7]",Z-AUC ([6]; measured here: PEO4 Z-AUC),"activity change, negative = inhibition [1]",Potency [6],outcome [4],outcome [5],"activity change, negative = viability loss [2]","activity change, negative = cell killing [3]","activity change, negative = inhibition [5]"
O=C1OC(COc2ccccc2[N+](=O)[O-])CC1Cc1ccccc1 (stereo unspecified),inactive,inactive,inactive,inactive,inactive,-0.926 (inactive),-0.0369,-0.342,,,,,,,
Cn1cc(-c2nc(N[C@@H]3CCCC[C@@H]3N)c(F)c3c2C(=O)NC3)cn1,,662 nM (active),590 nM (active),,,0.172 (inactive),0.884,0.422,-16.3% [at 5.1 µM] (inactive),,inactive [at 4.49 µM],inactive [at 4.52 µM],,,
C[C@H](Nc1nc(N[C@H](C)C(F)(F)F)nc(-c2cccc(Cl)n2)n1)C(F)(F)F,inactive,inactive,inactive,inactive,inactive,-0.138 (inactive),0.592,0.804,,,,,,,
CN1CCN(C(=O)[C@H]2[C@@H](C(=O)O)[C@H]3CC[C@@H]2O3)CC1,,,,,,0.39 (inactive),0.568,0.663,-7.67% [at 8.44 µM] (inactive),,inactive [at 9.52 µM],,9.83% [at 9.23 µM] (inactive),4.4% [at 9.23 µM] (inactive),3.36% [at 9.73 µM] (inactive)
O=C(C[C@@H]1C/C=C\CCC(=O)O[C@H](c2ccccc2)CNC1=O)NCc1ccc(Cl)cc1,inactive,inactive,inactive,inactive,inactive,-0.618 (inactive),0.123,-0.716,,,,,,,
Nc1nc(OC(c2ccc(-c3cccc(F)c3)cc2)C(F)(F)F)cc(-c2ccc(C[C@@H](N)C(=O)O)cc2)n1 (stereo partly specified),inactive,18600 nM (active),20900 nM (active),inactive,inactive,1.03 (inactive),1.4,1.67,,,,,,,
CC1=NN(c2ccc(C(=O)O)cc2)C(=O)/C1=C/c1ccc(-c2cc(C)c(C)cc2[N+](=O)[O-])o1,inactive,inactive,inactive,inactive,inactive,0.0308 (inactive),0.127,-0.0936,,,,,,,
CC(=O)N1CCN(c2ccc(NC(=O)Cc3cnc(-c4ccnc(F)c4)c(C)c3)nc2)CC1,inactive,inactive,inactive,inactive,inactive,1.31 (inactive),1.23,0.947,,,,,,,
CNC(=O)Cn1cc(-c2ccc3c(c2)C(F)CC32NC(=O)N(CC(=O)N(Cc3ccc(F)cc3)C(C)C(F)(F)F)C2=O)cn1 (stereo unspecified),inactive,83.3 nM (active),132 nM (active),inactive,inactive,0.772 (inactive),0.67,0.562,,,,,,,
C[C@]12CC[C@H](O)CC1=CC[C@@H]1[C@@H]2CC[C@]2(C)C(c3cccnc3)=CC[C@@H]12,inactive,inactive,inactive,inactive,inactive,0.978 (inactive),0.324,0.672,,,,,,,
CCN(CC)CCCC[C@H](NC(=O)[C@H](CC(C)C)NC(=O)[C@H](C)NC(=O)[C@H](Cc1ccccc1)NC(=O)c1ccc(C(C)(C)C)cc1)C(=O)N[C@@H](CO)C(=O)OC ({Benzoyl(4-tBu)}-FAL[Lys(Et2)]S-OMe),inactive,inactive,inactive,inactive,inactive,-0.334 (inactive),0.227,-0.0734,,,,,,,
COc1ccc2[nH]c(C(=O)N3CCC(CC(C)(C)O)CC3)cc2c1,inactive,inactive,inactive,inactive,inactive,0.0283 (inactive),0.0965,0.395,,,,,,,
COc1ccc(S(=O)(=O)N[C@@H](CNc2nc(C)nc(N3CCC(c4ccc5c(n4)NCCC5)CC3)c2C)C(=O)O)cc1,inactive,inactive,inactive,inactive,inactive,,-1.54,-1.12,,61.6 nM (active),,,,,
COc1ccccc1C(=O)Nc1cc2c(cc1N1CCCCC1)n(C)c(=O)n2C,inactive,inactive,inactive,inactive,inactive,1.08 (inactive),0.729,0.646,,,,,,,
CCC1CCCCN1C(=O)n1ncc(C(O)(c2ccccc2)c2ccccc2)n1 (stereo unspecified),inactive,10500 nM (active),14800 nM (active),inactive,inactive,0.1 (inactive),0.47,0.409,,,,,,,
CCCNC(=O)[C@H]1O[C@@H]1C(=O)N[C@H](C(=O)N1CCC[C@H]1C(=O)OC)C(C)CC (stereo partly specified),inactive,6610 nM (active),7420 nM (active),inactive,inactive,0.833 (inactive),0.0577,0.0351,,,,,,,
Cc1c(Cl)cccc1S(=O)(=O)Nc1nc(CCN2CCOCC2=O)cs1,inactive,inactive,inactive,inactive,inactive,0.943 (inactive),0.512,0.46,,,,,,,
O=S(=O)(Nc1ccc(-c2cccnc2)c2cccnc12)c1cccc(C(F)(F)F)c1,8290 nM (active),7420 nM (active),7420 nM (active),inactive,inactive,0.456 (inactive),0.0874,0.396,,,,,,,
